Experimental data taken from PubChem BioAssay (NCI).
This is part of a sample that, as a whole, favours compounds with a hit. Of some 83,000 tested, about 20% had one in any assay.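 Note: values are percent growth. 100 is the growth of untreated cells, values between 100 and 0 indicate rising inhibition; between -100 and 0 indicates cell death.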 Active and inactive are the calls of the source. How the source made its calls: active means growth percent below 10; inactive means the rest.

Tests used:
Test in all cases: NCI-60 one-dose screen, 48 h (100 = growth as untreated, 0 = no growth, -100 = all killed)
[1] = test system: SK-MEL-2 melanoma; conditions: 10 µM unless noted
[2] = test system: EKVX NSCLC; conditions: 10 µM unless noted
[3] = test system: SN12C renal; conditions: 10 µM unless noted
[4] = test system: UO-31 renal; conditions: 10 µM unless noted
[5] = test system: TK-10 renal; conditions: 10 µM unless noted
[6] = test system: ACHN renal; conditions: 10 µM unless noted
[7] = test system: CAKI-1 renal; conditions: 10 µM
[8] = test system: A498 renal; conditions: 10 µM unless noted
[9] = test system: CCRF-CEM leukemia; conditions: 10 µM unless noted
[10] = test system: MOLT-4 leukemia; conditions: 10 µM unless noted
[11] = test system: SR leukemia; conditions: 10 µM unless noted
[12] = test system: RPMI-8226 leukemia; conditions: 10 µM unless noted
[13] = test system: OVCAR-8 ovarian; conditions: 10 µM unless noted
[14] = test system: OVCAR-5 ovarian; conditions: 10 µM unless noted
[15] = test system: OVCAR-4 ovarian; conditions: 10 µM unless noted
[16] = test system: SK-OV-3 ovarian; conditions: 10 µM unless noted
[17] = test system: IGROV1 ovarian; conditions: 10 µM unless noted
[18] = test system: HS 578T breast; conditions: 10 µM unless noted
[19] = test system: NCI/ADR-RES ovarian; conditions: 10 µM unless noted

Measured: growth

Cc1cc(C(=O)Nc2ccc(SC#N)cc2)c(C)o1
inactive: [1] 110% | [2] 90.4% | [3] 70.6% | [4] 49.3% | [5] 101% | [6] 100% | [7] 81.7% | [8] 94.4% | [9] 28.8% | [10] 29.7% | [12] 83.1% | [13] 98.3% | [14] 115% | [15] 104% | [16] 111% | [17] 88.9% | [18] 112% | [19] 100%
active: [11] 5.44%

O=C1NC(=O)c2c1c1c3ccccc3ccc1c1[nH]c3ccccc3c21
inactive: [2] 11.1% | [3] 17.3% | [14] 49.6% | [15] 25.8% | [18] 12.7%
active: [1] -12.5% | [4] -4.64% | [5] -4.05% | [6] -2.53% | [7] 4.16% | [8] -36.3% | [9] 9.91% | [10] 3.16% | [11] -9.49% | [12] 1.6% | [13] 6.43% | [16] 2.2% | [17] 9.53% | [19] 0.105%

Cc1ccc(-c2csc(N/N=C/c3nc4ccccc4n3C3CC3)n2)cc1
active: [6] 1.34% | [9] -20.9%
inactive: [1] 74.7% | [2] 97.5% | [3] 82.8% | [4] 16.1% | [5] 141% | [7] 77.9% | [8] 78.3% | [10] 37.3% | [11] 25.1% | [12] 84.8% | [13] 18.9% | [14] 105% | [15] 93.1% | [16] 120% | [17] 57.8% | [18] 88.5% | [19] 72.9%

Cn1cc(-c2nn3cc(-c4ccncc4)nc3s2)c2cc(Cl)ccc21
inactive: [1] 76% | [2] 33.4% | [3] 61.2% | [4] 43.4% | [5] 116% | [6] 60.5% | [7] 51.3% | [8] 89.7% | [9] 10.5% | [12] 19.5% | [13] 14.6% | [14] 66.8% | [15] 78.6% | [16] 89.5% | [17] 17.2% | [18] 49.8% | [19] 32.4%
active: [10] 2.31% | [11] -4.53%

CC(C)=CCC[C@](C)(O)[C@H]1CC[C@]2(C)[C@@H]1CC[C@@H]1[C@@]3(C)CCC(NC(=O)c4ccccc4C(=O)O)C(C)(C)[C@@H]3CC[C@]12C (some centres undefined)
inactive: [1] 39.8% | [2] 101% | [3] 92.9% | [4] 85.2% | [5] 106% | [6] 73.5% | [7] 66.4% | [8] 103% | [9] 95.9% | [10] 97.5% | [11] 86.9% | [12] 90.9% | [13] 96.3% | [14] 94.9% | [15] 105% | [16] 104% | [17] 102% | [18] 89.2% | [19] 98.3%

COc1cc2cc(Oc3ccc(NC(=O)c4cccc(C(F)(F)F)c4)cc3)c(C)nc2cc1OCCN(C)C
inactive: [1] 108% | [2] 83% | [3] 84.1% | [4] 84% | [5] 98% | [6] 86.6% | [7] 75.2% | [8] 100% | [9] 41% | [10] 67.1% | [11] 28.6% | [12] 73.1% | [13] 89.8% | [14] 103% | [15] 80.5% | [16] 108% | [17] 93.2% | [18] 74.8% | [19] 80.7%

COc1cc(/C=C/C(=O)c2ccc(N3CCN(C)CC3)cc2)ccc1F
inactive: [1] 115% | [2] 88.4% | [3] 81.2% | [4] 56.5% | [5] 124% | [6] 79% | [7] 63.6% | [8] 98.7% | [9] 53.8% | [10] 88.5% | [11] 28.3% | [12] 28.4% | [13] 88.9% | [14] 81.6% | [15] 75.9% | [16] 99.3% | [17] 56.6% | [18] 104% | [19] 82.8%

NS(=O)(=O)c1ccc(Nc2nc(N/N=C/c3ccc([N+](=O)[O-])cc3)nc(Nc3ccccc3)n2)cc1
inactive: [1] 18.2% | [2] 83.7% | [3] 27.4% | [4] 81.9% | [5] 93.8% | [6] 82.6% | [7] 50.6% | [8] 18.5% | [9] 11.8% | [10] 11.9% | [11] 15.6% | [12] 43.3% | [13] 33.2% | [14] 82% | [15] 55.8% | [16] 67.8% | [17] 52.1% | [18] 53.5% | [19] 93.3%

COc1ccc(S(=O)(=O)n2cc(C=O)c3ccccc32)c(OC)c1
inactive: [1] 96.1% | [2] 91.4% | [3] 85.2% | [4] 52.4% | [5] 106% | [6] 85.6% | [7] 52.5% | [8] 92.4% | [9] 33.5% | [10] 29.2% | [11] 16.4% | [12] 38.7% | [13] 76.1% | [14] 96.1% | [15] 80.9% | [16] 97.4% | [17] 86.6% | [18] 78.3% | [19] 51%

CCCCCc1ccc(S(=O)(=O)N(C(C)=O)c2cccc(-c3csc(N(CCN4CCN(C)CC4)C(C)=O)n3)c2)cc1
inactive: [1] 92.8% | [2] 61.8% | [3] 62.6% | [5] 99.2% | [7] 20.5% | [8] 71.1% | [13] 60.7% | [14] 92.2% | [15] 47.1% | [16] 100% | [17] 46.8% | [18] 72.8% | [19] 48.3%
active: [4] -69.2% | [6] -10.5% | [9] 4.61% | [10] -9.16% | [11] -17.7% | [12] -27.8%

NS(=O)(=O)Oc1ccc2nc(Nc3ccc(F)c(F)c3)ccc2c1
inactive: [1] 116% | [2] 93.4% | [3] 88% | [4] 73.3% | [5] 118% | [6] 85.8% | [7] 76.7% | [8] 74.5% | [9] 67.8% | [10] 67% | [11] 60.5% | [12] 86.7% | [13] 96.1% | [14] 91.6% | [15] 88.9% | [16] 111% | [17] 94.4% | [18] 104% | [19] 94.6%

C#C[C@]1(O)CC[C@H]2[C@@H]3CC=C4c5sc(Nc6cccc(C)n6)nc5CC[C@]4(C)[C@H]3CC[C@@]21C
active: [1] -9.35% | [2] 8.96% | [4] -15.4% | [7] 2.65% | [8] -29.2% | [9] 2.04% | [10] -25.2% | [11] -25% | [12] -33.2% | [16] -7.51% | [18] -15.8%
inactive: [3] 56.4% | [5] 77.2% | [6] 33.1% | [13] 39% | [14] 56.4% | [15] 56.6% | [17] 45.5% | [19] 38.5%

O=C1c2c(c3c4cc(Br)ccc4[nH]c3c3ccc4ccccc4c23)C(=O)N1CCN1CCCCC1
active: [9] -0.774% | [10] -1.44% | [11] -21.6% | [12] -36.5% | [13] -51.8% | [19] 6.23%
inactive: [1] 112% | [2] 81.1% | [3] 41.1% | [4] 48.7% | [5] 132% | [6] 18.5% | [7] 31.2% | [8] 72.7% | [14] 99.8% | [15] 95.2% | [16] 57% | [17] 59.8% | [18] 104%

C#C[C@]1(O)CC[C@H]2[C@@H]3CC=C4c5sc(Nc6cccc(Cl)n6)nc5CC[C@]4(C)[C@H]3CC[C@@]21C
active: [1] -24.9% | [2] 1.89% | [4] -37.8% | [7] -40.6% | [8] -62.6% | [9] 5.11% | [10] -15.9% | [11] 2.56% | [12] -23.2% | [16] -13.7% | [18] -19.9%
inactive: [3] 40% | [5] 33.2% | [6] 16.4% | [13] 29.3% | [14] 22.8% | [15] 47.8% | [17] 35.6% | [19] 23%

O=C(/C=C1\C=CN(CCCCCCF)c2ccccc21)n1ccc2ccccc21
inactive: [1] 111% | [2] 79% | [3] 90.5% | [4] 71.5% | [5] 115% | [6] 97.4% | [7] 86.5% | [8] 96.3% | [9] 96.1% | [10] 106% | [11] 85.8% | [12] 74.7% | [13] 101% | [14] 99.3% | [15] 81.9% | [16] 98.8% | [17] 67.6% | [18] 96.7% | [19] 105%

CC(C)c1nn(-c2ccccc2)c(N2CCCCC2)c1/C=N/NC(N)=S
inactive: [1] 104% | [2] 82.1% | [3] 89.9% | [4] 64.5% | [5] 113% | [6] 87.2% | [7] 69.2% | [8] 66.2% | [9] 89.7% | [10] 83.6% | [11] 88.8% | [12] 78.2% | [13] 97.1% | [14] 98.7% | [15] 72.4% | [16] 106% | [17] 83.9% | [18] 103% | [19] 86.9%
